From publication PMC7862700, “An all-to-all approach to the identification of sequence-specific readers for epigenetic DNA modifications on cytosine”

Legend:
Test in all cases: DAPPL (digital affinity profiling via proximity ligation, sequencing); 10 mM Tris-HCl pH 7.5, 50 mM NaCl, 1 mM DTT, 4% glycerol, room temperature, 30 min; GST-TFs on glutathione beads, 16-mer random dsDNA library, 0.1% formaldehyde crosslink after washing; high values mean tight binding
Conditions in all cases: protein: recombinant; tags: N-terminal GST; dsDNA, one strand shown
ELK1 = target: T1, ELK1 (Homo sapiens, UniProt P19419 1-428)
T1 sequence: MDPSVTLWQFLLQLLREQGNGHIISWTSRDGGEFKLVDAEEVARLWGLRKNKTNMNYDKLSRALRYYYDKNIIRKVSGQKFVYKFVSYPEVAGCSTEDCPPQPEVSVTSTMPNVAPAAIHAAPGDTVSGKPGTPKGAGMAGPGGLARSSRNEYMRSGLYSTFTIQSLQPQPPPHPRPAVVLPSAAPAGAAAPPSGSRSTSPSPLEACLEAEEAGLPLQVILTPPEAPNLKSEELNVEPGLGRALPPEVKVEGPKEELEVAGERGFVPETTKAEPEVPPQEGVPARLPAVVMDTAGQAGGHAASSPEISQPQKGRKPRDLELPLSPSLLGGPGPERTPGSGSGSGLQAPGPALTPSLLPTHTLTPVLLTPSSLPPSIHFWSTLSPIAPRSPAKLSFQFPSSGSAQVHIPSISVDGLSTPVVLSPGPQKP
In short: (§1)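 A tag-only sample was pooled with DNA-barcoded human transcription factors that had been expressed in yeast as GST fusions and captured on glutathione beads. The pools were incubated for 30 min at room temperature with 200 nmole of a random double-stranded 16-mer DNA library in Tris/NaCl/DTT/glycerol buffer, then washed, crosslinked with 0.1% formaldehyde, proximity-ligated (BsaI/T4 ligase, 1 h, 37 °C), PCR-amplified and sequenced on an Illumina NextSeq500. Binding signal is each hexamer's read frequency for a factor divided by its frequency for the tag-only sample.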

GABPA = target: T2, GABPA (Homo sapiens, UniProt Q06546 1-454)
T2 sequence: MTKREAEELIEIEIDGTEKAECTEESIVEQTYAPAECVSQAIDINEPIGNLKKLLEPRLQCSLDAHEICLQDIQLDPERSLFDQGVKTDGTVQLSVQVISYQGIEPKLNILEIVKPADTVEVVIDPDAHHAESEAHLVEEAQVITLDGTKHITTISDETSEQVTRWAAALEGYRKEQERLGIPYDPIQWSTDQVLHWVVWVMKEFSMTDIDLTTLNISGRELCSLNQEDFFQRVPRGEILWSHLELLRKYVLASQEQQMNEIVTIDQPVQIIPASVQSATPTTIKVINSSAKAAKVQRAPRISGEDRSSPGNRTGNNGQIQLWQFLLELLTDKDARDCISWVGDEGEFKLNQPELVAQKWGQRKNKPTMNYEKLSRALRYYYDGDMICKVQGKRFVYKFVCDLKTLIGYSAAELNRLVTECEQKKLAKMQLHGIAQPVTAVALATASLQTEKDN
In short: as §1

ERG = target: T3, ERG (Homo sapiens, UniProt P11308 1-479)
T3 sequence: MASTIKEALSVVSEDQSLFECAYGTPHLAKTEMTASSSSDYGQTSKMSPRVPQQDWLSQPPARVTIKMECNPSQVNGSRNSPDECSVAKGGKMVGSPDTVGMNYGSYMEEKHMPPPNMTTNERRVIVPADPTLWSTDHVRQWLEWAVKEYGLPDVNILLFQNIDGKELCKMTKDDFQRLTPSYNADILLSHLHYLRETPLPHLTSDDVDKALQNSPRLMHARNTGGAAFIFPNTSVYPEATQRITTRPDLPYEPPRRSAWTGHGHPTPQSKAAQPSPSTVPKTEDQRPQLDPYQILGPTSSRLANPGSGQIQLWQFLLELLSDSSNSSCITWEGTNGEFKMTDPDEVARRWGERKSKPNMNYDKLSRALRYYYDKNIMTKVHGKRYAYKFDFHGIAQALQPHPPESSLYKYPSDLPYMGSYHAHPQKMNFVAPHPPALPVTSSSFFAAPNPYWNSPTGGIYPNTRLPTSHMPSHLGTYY
In short: as §1

ELF1 = ELF1 (Homo sapiens, UniProt P32519 1-619)
In short: as §1

EHF = target: T4, EHF (Homo sapiens, UniProt Q9NZC4 1-300)
T4 sequence: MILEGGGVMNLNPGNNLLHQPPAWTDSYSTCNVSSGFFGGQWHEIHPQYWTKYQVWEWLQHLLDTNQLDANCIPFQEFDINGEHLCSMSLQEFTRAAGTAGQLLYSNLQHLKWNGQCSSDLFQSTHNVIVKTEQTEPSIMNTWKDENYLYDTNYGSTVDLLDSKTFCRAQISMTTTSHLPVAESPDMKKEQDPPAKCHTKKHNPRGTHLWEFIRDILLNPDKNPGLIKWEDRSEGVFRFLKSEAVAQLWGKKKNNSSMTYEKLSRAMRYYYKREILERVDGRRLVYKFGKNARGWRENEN
In short: as §1

SPIB = SPIB (Homo sapiens, UniProt Q01892 1-262)
In short: as §1

FEV = target: T5, FEV (Homo sapiens, UniProt Q99581 1-238)
T5 sequence: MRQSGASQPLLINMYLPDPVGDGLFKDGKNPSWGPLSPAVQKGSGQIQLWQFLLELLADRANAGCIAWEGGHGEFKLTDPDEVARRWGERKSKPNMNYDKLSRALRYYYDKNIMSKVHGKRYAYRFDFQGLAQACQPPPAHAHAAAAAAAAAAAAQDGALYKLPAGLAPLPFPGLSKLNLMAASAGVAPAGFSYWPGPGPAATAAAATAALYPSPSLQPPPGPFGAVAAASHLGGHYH
In short: as §1

ETV5 = ETV5 (Homo sapiens, UniProt P41161 1-510)
In short: as §1

ELF4 = ELF4 (Homo sapiens, UniProt Q99607 1-663)
In short: as §1

ELK4 = target: T6, ELK4 (Homo sapiens, UniProt P28324-2 1-405)
T6 sequence: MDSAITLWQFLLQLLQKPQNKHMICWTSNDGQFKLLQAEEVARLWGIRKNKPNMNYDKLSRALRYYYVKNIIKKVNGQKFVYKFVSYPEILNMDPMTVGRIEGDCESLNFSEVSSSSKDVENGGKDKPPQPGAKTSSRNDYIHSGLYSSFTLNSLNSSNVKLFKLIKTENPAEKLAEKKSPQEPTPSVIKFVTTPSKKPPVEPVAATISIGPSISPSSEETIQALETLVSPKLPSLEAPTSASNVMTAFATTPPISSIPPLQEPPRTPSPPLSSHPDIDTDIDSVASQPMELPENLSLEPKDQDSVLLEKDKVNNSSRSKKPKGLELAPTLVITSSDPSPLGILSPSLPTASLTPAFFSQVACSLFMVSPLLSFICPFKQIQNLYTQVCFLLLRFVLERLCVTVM
In short: as §1

ETV5, sequence (P41161 whole entry): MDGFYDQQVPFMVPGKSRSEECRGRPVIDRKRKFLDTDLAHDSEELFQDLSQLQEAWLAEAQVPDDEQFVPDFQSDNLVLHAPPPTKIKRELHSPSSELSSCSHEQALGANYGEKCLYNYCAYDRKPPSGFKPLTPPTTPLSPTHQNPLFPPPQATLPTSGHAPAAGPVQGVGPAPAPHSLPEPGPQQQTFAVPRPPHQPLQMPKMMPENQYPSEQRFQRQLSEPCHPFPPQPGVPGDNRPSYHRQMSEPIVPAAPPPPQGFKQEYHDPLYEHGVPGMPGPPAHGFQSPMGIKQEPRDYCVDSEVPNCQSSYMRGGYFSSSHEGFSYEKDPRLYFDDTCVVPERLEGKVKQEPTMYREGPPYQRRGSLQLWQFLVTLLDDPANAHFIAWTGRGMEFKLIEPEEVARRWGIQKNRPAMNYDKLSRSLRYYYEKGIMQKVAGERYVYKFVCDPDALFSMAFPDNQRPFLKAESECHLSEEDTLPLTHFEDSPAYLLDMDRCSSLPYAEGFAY
ELF4, sequence (Q99607 whole entry): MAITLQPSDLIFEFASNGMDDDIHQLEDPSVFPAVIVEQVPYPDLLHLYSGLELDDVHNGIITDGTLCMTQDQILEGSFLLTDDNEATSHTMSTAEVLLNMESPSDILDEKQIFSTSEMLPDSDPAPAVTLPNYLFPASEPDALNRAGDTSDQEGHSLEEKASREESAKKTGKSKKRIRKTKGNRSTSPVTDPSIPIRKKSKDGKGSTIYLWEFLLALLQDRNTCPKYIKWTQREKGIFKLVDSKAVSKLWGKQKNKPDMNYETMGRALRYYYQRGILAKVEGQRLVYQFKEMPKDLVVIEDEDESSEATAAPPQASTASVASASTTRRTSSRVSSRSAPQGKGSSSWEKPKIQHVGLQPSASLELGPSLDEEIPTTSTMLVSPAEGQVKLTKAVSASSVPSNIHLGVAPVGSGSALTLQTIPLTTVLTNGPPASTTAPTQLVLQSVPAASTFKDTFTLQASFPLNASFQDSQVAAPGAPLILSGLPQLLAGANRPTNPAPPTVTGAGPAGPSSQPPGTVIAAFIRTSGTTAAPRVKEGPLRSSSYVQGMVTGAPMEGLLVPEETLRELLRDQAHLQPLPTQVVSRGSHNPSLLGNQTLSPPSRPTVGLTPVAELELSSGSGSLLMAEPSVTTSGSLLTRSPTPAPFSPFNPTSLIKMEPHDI
ELF1, sequence (P32519 whole entry): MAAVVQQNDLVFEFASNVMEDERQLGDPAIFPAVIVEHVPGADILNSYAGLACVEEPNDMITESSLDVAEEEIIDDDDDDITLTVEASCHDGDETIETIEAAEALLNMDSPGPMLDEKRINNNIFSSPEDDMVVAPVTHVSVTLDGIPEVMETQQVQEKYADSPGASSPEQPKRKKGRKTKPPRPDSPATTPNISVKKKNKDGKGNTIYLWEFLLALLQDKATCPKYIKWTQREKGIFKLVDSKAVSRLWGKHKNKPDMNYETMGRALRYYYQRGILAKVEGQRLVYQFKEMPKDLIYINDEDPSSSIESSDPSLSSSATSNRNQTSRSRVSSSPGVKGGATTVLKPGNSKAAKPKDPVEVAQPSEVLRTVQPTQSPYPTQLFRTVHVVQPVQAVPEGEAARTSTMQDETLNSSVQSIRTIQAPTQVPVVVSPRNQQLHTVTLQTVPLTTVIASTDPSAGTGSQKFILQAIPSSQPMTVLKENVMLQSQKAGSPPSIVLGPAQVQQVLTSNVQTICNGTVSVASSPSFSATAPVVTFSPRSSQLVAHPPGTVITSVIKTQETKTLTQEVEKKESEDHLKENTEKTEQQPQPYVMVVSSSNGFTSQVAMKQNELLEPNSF
SPIB, sequence (Q01892 whole entry): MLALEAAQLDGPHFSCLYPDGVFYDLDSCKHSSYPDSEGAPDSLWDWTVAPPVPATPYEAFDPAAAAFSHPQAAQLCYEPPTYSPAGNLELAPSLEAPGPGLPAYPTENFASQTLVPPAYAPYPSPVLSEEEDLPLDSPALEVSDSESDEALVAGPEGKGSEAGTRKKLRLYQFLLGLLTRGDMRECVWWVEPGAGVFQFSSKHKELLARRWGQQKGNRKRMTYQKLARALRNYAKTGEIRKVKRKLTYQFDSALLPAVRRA

**Q.** ATGCCA was tested. Which binding signal (ELK1) did it give?
**A.** 1.06 fold enrichment (6-mer frequency, TF over GST control)

**Q.** And the binding signal (GABPA)?
**A.** 1.02 fold enrichment (6-mer frequency, TF over GST control)

**Q.** What about the binding signal (ERG) of the same sequence?
**A.** 1.04 fold enrichment (6-mer frequency, TF over GST control)

**Q.** And the binding signal (ELF1)?
**A.** 1.07 fold enrichment (6-mer frequency, TF over GST control)

**Q.** What about the binding signal (EHF) of the same sequence?
**A.** 1.05 fold enrichment (6-mer frequency, TF over GST control)

**Q.** What about the binding signal (SPIB) of the same sequence?
**A.** 1.03 fold enrichment (6-mer frequency, TF over GST control)

**Q.** What about the binding signal (FEV) of the same sequence?
**A.** 1.04 fold enrichment (6-mer frequency, TF over GST control)

**Q.** What about the binding signal (ETV5) of the same sequence?
**A.** 1.05 fold enrichment (6-mer frequency, TF over GST control)

**Q.** And the binding signal (ELF4)?
**A.** 1.09 fold enrichment (6-mer frequency, TF over GST control)

**Q.** What about the binding signal (ELK4) of the same sequence?
**A.** 1.02 fold enrichment (6-mer frequency, TF over GST control)
